Compound activity from PubChem.
The list is not random: actives were taken first. Their share in the collection is about 0.52%.
Sa growth inh – S. aureus growth inhibition at 42 and 30 °C, primary screen, LtaS inhibitor project, RN4220, two temperatures. relative growth, % (concentration not given with the values). 170,000 compounds, 0.53% hits. OD600, 20 h, 42 °C; stronger effect = lower value. AID 720641, 2013;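 active = relative growth at most 50% at the other temperature and 20+ points below 30 °C, or under 10% at both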
Sa helicase inh – inhibitors of S. aureus replicative helicase, primary screen, biochemical, fluorescence unwinding readout. replicative DNA helicase (DnaC/DnaB), Staphylococcus aureus. purified S. aureus helicase, fluorescence unwinding assay. inhibition, % (test concentration not listed). 120,000 compounds, 0.05% hits; in the data active = inhibition above about 25%, passing the limit was not always enough;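 also: 0% = mean of negative control wells and 100% = mean of positive control wells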
Numbers without * were called inactive.

What do the screens show for `O=C(O)c1ccc(-c2cccc(C(F)(F)F)c2)o1`?
Sa growth inh: 45*; Sa helicase inh: -3

Results for CCn1cc(C(=O)O)c(=O)c2cc(F)c(N(C)CCc3ccc(OC)c(OC)c3)cc21 ?
Sa growth inh: 0.0*; Sa helicase inh: 23

How did COc1cccc(CNC(=O)CC2C(=O)Nc3c2c(=O)n(C)c(=O)n3Cc2ccccc2)c1 (centres undefined) do in these assays?
Sa growth inh: 76; Sa helicase inh: 1

How did CCN(C(=O)CSc1nnc(-c2ccccc2)c(-c2ccccc2)n1)C1CCS(=O)(=O)C1 (centres undefined) do in these assays?
Sa growth inh: 101; Sa helicase inh: -7

How did Cc1cccc(NC(=O)c2coc3ccccc3c2=O)n1 do in these assays?
Sa helicase inh: -18

How did COc1ccc(-c2ccnc(SC)n2)cc1 do in these assays?
Sa growth inh: 129

Results for COc1cc(C2Nc3c(C)cc(C)cc3-c3cc(C)nn32)cc(OC)c1O (centres undefined) ?
Sa growth inh: 105

Results for O=C(Nc1nc2c(s1)Cc1ccccc1-2)c1ccco1 ?
Sa growth inh: 128

How did Cc1ccc(S(=O)(=O)C(=O)Nc2cccc3nsnc23)cc1 do in these assays?
Sa growth inh: 124; Sa helicase inh: -4

How did O=C(Nc1cccnc1)c1ccc(Oc2cc(Cl)cc(Cl)c2)o1 do in these assays?
Sa growth inh: 106

How did COc1cc(OC)cc(-c2nnc(NC(=O)c3ccc(S(=O)(=O)N4COCC4(C)C)cc3)o2)c1 do in these assays?
Sa growth inh: 1.0*; Sa helicase inh: 9

Results for CN(CCc1cn[nH]c1)Cc1nc(-c2ccc(C(F)(F)F)cc2)no1 ?
Sa growth inh: 61; Sa helicase inh: -12

How did CCCNc1ccccc1N do in these assays?
Sa growth inh: 6.7*; Sa helicase inh: 3

What do the screens show for `CCn1c(CNC(=O)N(c2ccccc2)c2ccccc2)nnc1SC`?
Sa growth inh: 89; Sa helicase inh: 7

What do the screens show for `Clc1ccc2nnn(OCCOc3ccc(Br)cc3)c2c1`?
Sa growth inh: 92; Sa helicase inh: 7

What do the screens show for `CN1C(=O)CC(=O)N(C)c2cc(S(=O)(=O)N(C)Cc3ccccc3)ccc21`?
Sa growth inh: -1.7*

How did C=CCN(CC=C)S(=O)(=O)c1ccc(C(=O)Nc2nnc(-c3cc(C)ccc3C)o2)cc1 do in these assays?
Sa growth inh: 1.7*; Sa helicase inh: 2

Results for CC1CCc2cc(F)cc3c(=O)c(C(=O)O)cn1c23 (centres undefined) ?
Sa growth inh: 30

How did CC(Nc1nnnn1-c1ccccc1)c1ccccc1 (centres undefined) do in these assays?
Sa growth inh: 98; Sa helicase inh: -6

How did COc1c(N2CCNC(C)C2)c(F)cc2c(=O)c(C(=O)O)cn(C3CC3)c12 (centres undefined) do in these assays?
Sa growth inh: -0.9*

Results for N#Cc1ccccc1NC(=O)COC(=O)C1(c2cccc(F)c2)CCCC1 ?
Sa growth inh: 100; Sa helicase inh: 1

Results for c1ccc(-c2ccc3c(c2)c2c4n3CCNC4CCC2)cc1 (centres undefined) ?
Sa growth inh: 0.3*; Sa helicase inh: 14

Results for Cc1nn(-c2cccc(C(F)(F)F)c2)c2c1cnn2-c1nc2ccccc2o1 ?
Sa growth inh: 85; Sa helicase inh: 3

How did COC(=O)c1c(O)c2ccccc2oc1=O do in these assays?
Sa growth inh: 102

How did Cc1ccc2cccc(OC(=O)c3ccc(Br)o3)c2n1 do in these assays?
Sa growth inh: 0.3*; Sa helicase inh: -23

Results for CN(Cc1ccc(C(C)(C)C)cc1)C(=O)c1ccc(N(C)C)cc1 ?
Sa growth inh: 107; Sa helicase inh: -5

How did CC(C)c1cc2cc(/C=C/C(=O)O)c(O)cc2o1 do in these assays?
Sa growth inh: -0.3*; Sa helicase inh: 8

What do the screens show for `COC(=O)c1cc(CN2c3cccc4cccc(c34)S2(=O)=O)oc1C`?
Sa growth inh: 102; Sa helicase inh: 4

How did CCCCn1c(O)c(N=NC(=O)c2ccccc2)c2ccccc21 do in these assays?
Sa growth inh: 3.7*; Sa helicase inh: 7

How did NCCN1C(=O)S/C(=C/c2ccccc2)C1=O do in these assays?
Sa growth inh: 62; Sa helicase inh: 5

How did CC(=O)N(/C=C1\SC(=S)N(CC(F)(F)F)C1=O)c1ccccc1 do in these assays?
Sa helicase inh: 4

Results for C[n+]1ccc(/C=C/c2ccc(N3CCCC3)o2)cc1 ?
Sa growth inh: 98; Sa helicase inh: 57*

How did Cc1cc(C(F)(F)F)c2c(N)c(C#N)sc2n1 do in these assays?
Sa growth inh: 101; Sa helicase inh: -24

Results for COC(=O)C(Sc1c[nH]c2ccccc12)(C(F)(F)F)C(F)(F)F ?
Sa growth inh: 0.0*; Sa helicase inh: 42

Results for Cn1c(C(=O)N2CCC3(CC2)OCCO3)cc2c(=O)[nH]c3ccccc3c21 ?
Sa growth inh: 108; Sa helicase inh: -37

Results for Oc1c(CN2CCCCC2)cc(Cl)c2cccnc12 ?
Sa helicase inh: 13

Results for CC(NS(=O)(=O)/C=C/c1ccccc1)C(=O)N1CCN(c2ccccc2Cl)CC1 (centres undefined) ?
Sa growth inh: 116; Sa helicase inh: -14

How did CCC1CCc2[nH]c(=S)c(C#N)c(C(F)(F)F)c2C1 (centres undefined) do in these assays?
Sa growth inh: 8.0*; Sa helicase inh: 16

Results for CC(=O)N1CCN(c2ccc(Oc3ccnc4cc(Cl)ccc34)cc2)CC1 ?
Sa growth inh: 93; Sa helicase inh: 5

How did O=c1ccnc(SCc2cn3ccccc3n2)[nH]1 do in these assays?
Sa growth inh: 87; Sa helicase inh: 7

Results for c1ccc(-c2ccc(C(c3ccccc3)n3ccnc3)cc2)cc1 (centres undefined) ?
Sa growth inh: 1.6*

Results for O=C(CSc1nnc(NC(=O)Nc2ccccc2)s1)Nc1cccc(F)c1 ?
Sa growth inh: 118

Results for CC[C@H]1OC(=O)[C@H](C)C(=O)[C@H](C)[C@@H](O[C@@H]2O[C@H](C)C[C@H](N(C)C)[C@H]2O)[C@](C)(OC)C[C@@H](C)C(=O)[C@H](C)[C@@H]2N(CCCCn3cnc(-c4cccnc4)c3)C(=O)O[C@@]21C ?
Sa growth inh: 93

How did O=C1Cc2cc(C(=O)CSc3nnc(C4CC4)n3-c3ccccc3)ccc2N1 do in these assays?
Sa growth inh: 98; Sa helicase inh: 15

What do the screens show for `CC1(C)CC(NCc2ccccc2)CC(C)(C)N1`?
Sa growth inh: 90; Sa helicase inh: 5

Results for O=C(Oc1cccc2[nH]ccc12)c1c(F)cccc1F ?
Sa growth inh: 117

How did CO[C@@H]1[C@@H](O[C@@H]2O[C@H](C)[C@@H](O[C@H]3C[C@@](C)(O)[C@H](O)[C@H](C)O3)[C@H](N(C)C)[C@H]2O)[C@@H](CC=O)C[C@@H](C)[C@@H](O[C@H]2CC[C@H](N(C)C)[C@@H](C)O2)/C=C/C=C/C[C@H](C)OC(=O)C[C@H]1O do in these assays?
Sa growth inh: 21

How did Cc1noc(C)c1C(=O)NCC(c1ccccc1Cl)c1c[nH]c2ccccc12 (centres undefined) do in these assays?
Sa growth inh: 96; Sa helicase inh: 8
